Laboratory results taken from PubChem BioAssay (NCATS).
The source holds several records for some structures; these can differ, active in one and inactive in another. Active and inactive are the calls of the source. Unless noted, calls follow the shape of the full dose curve.

Experiments:
[1] = molecular target: Estrogen receptor (Homo sapiens) (UniProt P03372); experiment: qHTS assay for small molecule antagonists of estrogen receptor alpha signaling (AID 588513; active = well fitted curve in the direction sought with a large enough effect in the signal ratio, with a control signal flat, not every such curve was filed as active; inconclusive = small, poorly fitted or top-dose-only effect, or effect the other way, or a change in a side signal; inactive = no such curve, though single readings can be large or run the other way; the % refers to the signal ratio; also: potency is read from the fitted curve at half-maximal effect)
Chain of Estrogen receptor (Homo sapiens) (P03372 whole entry, looked up): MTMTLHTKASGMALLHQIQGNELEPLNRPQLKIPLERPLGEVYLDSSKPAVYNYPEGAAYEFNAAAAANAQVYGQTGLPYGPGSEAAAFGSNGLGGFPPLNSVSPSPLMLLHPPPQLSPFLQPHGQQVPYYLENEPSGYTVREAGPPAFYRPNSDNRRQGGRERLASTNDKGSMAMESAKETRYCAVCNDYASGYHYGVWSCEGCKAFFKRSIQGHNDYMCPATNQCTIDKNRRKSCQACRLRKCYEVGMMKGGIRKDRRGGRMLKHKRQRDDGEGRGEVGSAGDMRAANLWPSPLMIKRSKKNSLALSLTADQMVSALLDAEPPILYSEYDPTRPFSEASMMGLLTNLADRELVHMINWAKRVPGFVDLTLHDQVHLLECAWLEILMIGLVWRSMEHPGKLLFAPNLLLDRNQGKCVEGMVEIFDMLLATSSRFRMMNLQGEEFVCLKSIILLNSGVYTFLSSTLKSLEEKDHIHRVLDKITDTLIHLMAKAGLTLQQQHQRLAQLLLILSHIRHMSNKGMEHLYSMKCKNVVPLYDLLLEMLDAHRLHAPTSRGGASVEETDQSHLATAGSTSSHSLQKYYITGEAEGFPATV
Procedure, shortened: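 Beta-lactamase reporter, antagonist mode, HEK 293 GripTite cells; 0.5nM E2 stimulus, 18 h, 37 C; CCF4 dye 2 h RT; fluorescence. IC50 and efficacy from Hill fits, normalized to E2 and DMSO.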

[2] = molecular target: Peroxisome proliferator-activated receptor delta (Homo sapiens) (UniProt Q03181); experiment: qHTS assay for small molecule agonists of peroxisome proliferator-activated receptor delta signaling (AID 588534);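 also: 0% = DMSO basal wells and 100% = positive control agonist at 10 µM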
Chain of Peroxisome proliferator-activated receptor delta (Homo sapiens) (Q03181 whole entry, looked up): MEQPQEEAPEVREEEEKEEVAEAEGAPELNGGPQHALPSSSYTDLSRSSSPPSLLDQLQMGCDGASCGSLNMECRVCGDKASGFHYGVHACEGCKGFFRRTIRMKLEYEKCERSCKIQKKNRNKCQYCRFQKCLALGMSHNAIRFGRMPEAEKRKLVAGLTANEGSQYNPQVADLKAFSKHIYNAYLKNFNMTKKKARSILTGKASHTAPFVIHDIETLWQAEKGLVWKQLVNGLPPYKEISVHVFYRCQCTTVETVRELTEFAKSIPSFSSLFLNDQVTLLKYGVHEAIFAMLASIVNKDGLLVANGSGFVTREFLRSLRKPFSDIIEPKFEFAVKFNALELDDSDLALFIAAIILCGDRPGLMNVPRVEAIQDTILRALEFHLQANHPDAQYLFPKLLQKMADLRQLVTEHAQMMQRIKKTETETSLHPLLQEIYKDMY
Procedure, shortened: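 Titration series tested in agonist mode on beta-lactamase reporter cells; 18 hrs at 37 C after a 5 hr pre-incubation. Readout: CCF4 fluorescence, 2 hrs RT. Hill equation gives EC50 and maximal response.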

[3] = molecular target: Peroxisome proliferator-activated receptor gamma (Homo sapiens) (UniProt P37231); experiment: qHTS assay for small molecule antagonists of peroxisome proliferator-activated receptor gamma signaling (AID 588537; active = well fitted inhibition curve with a large enough effect in the signal ratio, with a control signal flat, not every such curve was filed as active; inconclusive = small, poorly fitted or top-dose-only effect, or effect the other way, or a change in a side signal; the % refers to the signal ratio;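 also: reporter cells co-stimulated with 50 nM rosiglitazone agonist during compound treatment; % of control where 0% means no effect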)
Chain of Peroxisome proliferator-activated receptor gamma (Homo sapiens) (P37231 whole entry, looked up): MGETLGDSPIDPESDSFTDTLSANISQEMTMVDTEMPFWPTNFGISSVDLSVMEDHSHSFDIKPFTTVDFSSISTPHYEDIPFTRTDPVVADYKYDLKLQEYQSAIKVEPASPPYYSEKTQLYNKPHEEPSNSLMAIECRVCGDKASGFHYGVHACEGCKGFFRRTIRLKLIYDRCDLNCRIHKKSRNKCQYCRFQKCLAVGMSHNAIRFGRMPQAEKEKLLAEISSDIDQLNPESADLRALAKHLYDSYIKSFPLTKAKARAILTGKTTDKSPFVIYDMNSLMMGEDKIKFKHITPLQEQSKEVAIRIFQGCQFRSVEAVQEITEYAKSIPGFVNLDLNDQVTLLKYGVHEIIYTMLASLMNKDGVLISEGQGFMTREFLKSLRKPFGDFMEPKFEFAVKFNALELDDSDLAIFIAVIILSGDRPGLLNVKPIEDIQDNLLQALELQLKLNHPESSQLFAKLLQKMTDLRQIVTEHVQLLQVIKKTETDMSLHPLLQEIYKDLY
Procedure, shortened: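 HEK293 cells, PPAR-gamma-UAS-bla, 3000/well. Pre-incubation 6-6.5 h, 37 C. Compound titration with rosiglitazone 50 nM final, 16 h. CCF4 dye, 2 h RT, dual-emission fluorescence.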

[4] = molecular target: Vitamin D3 receptor (Homo sapiens) (UniProt P11473); experiment: qHTS assay for small molecule agonists of vitamin D receptor signaling (AID 588543);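 also: 0% = DMSO basal and 100% = reference agonist control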
Chain of Vitamin D3 receptor (Homo sapiens) (P11473 whole entry, looked up): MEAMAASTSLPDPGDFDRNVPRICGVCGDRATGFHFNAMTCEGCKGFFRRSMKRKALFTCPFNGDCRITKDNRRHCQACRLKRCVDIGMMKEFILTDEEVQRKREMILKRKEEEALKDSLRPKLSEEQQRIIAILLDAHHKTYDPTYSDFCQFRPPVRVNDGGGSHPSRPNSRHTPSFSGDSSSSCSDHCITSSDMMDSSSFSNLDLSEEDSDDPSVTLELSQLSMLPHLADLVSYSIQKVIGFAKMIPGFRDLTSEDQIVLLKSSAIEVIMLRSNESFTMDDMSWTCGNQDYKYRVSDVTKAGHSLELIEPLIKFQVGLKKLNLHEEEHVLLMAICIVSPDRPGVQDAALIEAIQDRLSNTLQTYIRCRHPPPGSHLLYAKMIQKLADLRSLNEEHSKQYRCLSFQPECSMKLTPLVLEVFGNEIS
Procedure, shortened: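 β-lactamase reporter, VDR-UAS-bla HEK293T, agonist mode. Cells plated 5 h at 37 °C, compound titration 16 h at 37 °C, CCF4 dye 2 h RT, ratio 460/530 nm. Hill fit → EC50, efficacy vs 50 nM 1α,25-(OH)2D3.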

[5] = qHTS assay for small molecule activators of the p53 signaling pathway (AID 651743; active = well fitted activation curve with a large enough effect in the signal ratio, not every such curve was filed as active; inconclusive = small, poorly fitted or top-dose-only effect, or a change in a side signal; the % refers to the signal ratio; also: potency is read from the fitted curve at half-maximal effect; as to activation: series mostly up to about 92 µM; % of control where 0% means no effect); details: HCT-116 p53RE-bla, beta-lactamase FRET ratio, 16 h; activation: stronger effect = higher value
Procedure, shortened: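 Here HCT-116 cells with an integrated p53-responsive beta-lactamase gene were incubated with compounds (16 hours, 37 C) after a 5-hour plating period; beta-lactamase activity was detected as fluorescence intensity via B/G FRET substrate.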

[6] = qHTS assay for environmental chemicals that activate the Aryl hydrocarbon Receptor (AhR) signaling pathway (AID 651777; active = well fitted curve in the direction sought with a large enough effect; inconclusive = small, poorly fitted or top-dose-only effect, or another doubt; inactive = no such curve, though single readings can be large; an effect the other way counts as inactive or inconclusive; also: nearly all actives have a fitted effect of over 15% in size; also: potency is read from the fitted curve at half-maximal effect; as to activation: % of control where 0% means no effect); details: 1A2-DRE human hepatoma cells, luciferase, 24 h; activation: stronger effect = higher value
Procedure, shortened: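 Quantitative HTS in stably transfected human liver-derived cells whose luciferase gene sits downstream of the CYP1A2 promoter and dioxin response element. After 24 hr exposure at 37 C, One-Glo luminescence was measured.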

[7] = qHTS assay for small molecule agonists of the antioxidant response element (ARE) signaling pathway measured by Nrf2-dependant transcriptional activity (AID 720636; active = well fitted curve in the direction sought with a large enough effect in the repeat runs; inconclusive = weak or mixed curves; inactive = no such curve, though single readings can be large; an effect the other way counts as inactive or inconclusive; also: potency is read from the fitted curve at half-maximal effect; as to activation: % of control where 0% means no effect)
Procedure, shortened: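 Quantitative HTS format in HepG2 cells stably expressing an ARE-luciferase reporter; 16 hr compound treatment at 37 C, luciferase signal detected with ONE-Glo.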

[8] = qHTS assay for small molecule antagonists of peroxisome proliferator-activated receptor delta signaling (AID 588535); details: HEK293T PPARd-UAS-bla, beta-lactamase FRET ratio, 18 h; 460 nm channel;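 also: cells co-treated with a PPAR-delta agonist as stimulator during compound exposure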
Procedure, shortened: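 Compounds tested in titration on PPAR-delta-UAS-bla HEK293T cells grown in charcoal/dextran-stripped serum (2%); beta-lactamase activity read via CCF4 emission at 460 and 530 nm.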

[9] = molecular target: Peroxisome proliferator-activated receptor gamma (Homo sapiens) (UniProt P37231); experiment: qHTS assay for small molecule agonists of peroxisome proliferator-activated receptor gamma signaling (AID 588536; active = well fitted curve in the direction sought with a large enough effect in the signal ratio, with a control signal flat, not every such curve was filed as active; inconclusive = small, poorly fitted or top-dose-only effect, or effect the other way, or a change in a side signal; inactive = no such curve, though single readings can be large or run the other way; the % refers to the signal ratio;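 also: 0% = DMSO basal wells and 100% = rosiglitazone at 2 µM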)
Procedure, shortened: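 Using GeneBLAzer HEK293 cells, response was quantified by CCF4 fluorescence and normalized between basal DMSO (0%) and rosiglitazone 2 uM (100%); curves yielded half-maximal stimulation concentration and efficacy.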

[10] = molecular target: Vitamin D3 receptor (Homo sapiens) (UniProt P11473); experiment: qHTS assay for small molecule antagonists of vitamin D receptor signaling (AID 588541);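 also: receptor activated by calcitriol during compound treatment; series mostly up to about 77 µM; % is scaled to controls: 0 for no effect and ±100 for the full control effect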
Procedure, shortened: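 VDR-UAS-bla HEK293T cells (2000/well, 2% charcoal-stripped FBS) were treated with titrated compounds plus 1-alpha,25-dihydroxyvitamin D3 (50 nM or 3 nM final) for 16 h at 37 C. CCF4 beta-lactamase fluorescence was read; Hill fits gave IC50.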

[11] = qHTS assay for small molecule agonists of retinoid X receptor alpha signaling (AID 588544); details: HEK293T RXRa-UAS-bla, beta-lactamase reporter, 18 h; 530 nm emission;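 as to activation: 0% = DMSO basal wells and 100% = reference agonist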
[12] = molecular target: Retinoic acid receptor RXR-alpha (Homo sapiens) (UniProt P19793); experiment: as above
Chain of Retinoic acid receptor RXR-alpha (Homo sapiens) (P19793 whole entry, looked up): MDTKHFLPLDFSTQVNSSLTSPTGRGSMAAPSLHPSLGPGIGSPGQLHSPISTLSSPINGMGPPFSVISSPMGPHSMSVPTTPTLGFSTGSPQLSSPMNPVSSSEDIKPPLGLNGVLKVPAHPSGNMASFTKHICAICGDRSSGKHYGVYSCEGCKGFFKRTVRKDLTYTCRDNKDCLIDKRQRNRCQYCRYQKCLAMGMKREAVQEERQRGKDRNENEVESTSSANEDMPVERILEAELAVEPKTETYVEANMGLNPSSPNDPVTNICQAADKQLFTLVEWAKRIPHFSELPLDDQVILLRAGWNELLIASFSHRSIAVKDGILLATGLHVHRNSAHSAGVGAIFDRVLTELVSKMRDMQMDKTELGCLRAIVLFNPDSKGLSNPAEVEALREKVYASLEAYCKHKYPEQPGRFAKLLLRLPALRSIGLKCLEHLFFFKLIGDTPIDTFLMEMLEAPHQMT

[13] = molecular target: Thyroid hormone receptor beta (Homo sapiens) (UniProt P10828); experiment: qHTS assay for small molecule agonists of thyroid hormone receptor beta signaling (AID 588545);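 also: 0% = DMSO only and 100% = 10 nM T3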
Chain of Thyroid hormone receptor beta (Homo sapiens) (P10828 whole entry, looked up): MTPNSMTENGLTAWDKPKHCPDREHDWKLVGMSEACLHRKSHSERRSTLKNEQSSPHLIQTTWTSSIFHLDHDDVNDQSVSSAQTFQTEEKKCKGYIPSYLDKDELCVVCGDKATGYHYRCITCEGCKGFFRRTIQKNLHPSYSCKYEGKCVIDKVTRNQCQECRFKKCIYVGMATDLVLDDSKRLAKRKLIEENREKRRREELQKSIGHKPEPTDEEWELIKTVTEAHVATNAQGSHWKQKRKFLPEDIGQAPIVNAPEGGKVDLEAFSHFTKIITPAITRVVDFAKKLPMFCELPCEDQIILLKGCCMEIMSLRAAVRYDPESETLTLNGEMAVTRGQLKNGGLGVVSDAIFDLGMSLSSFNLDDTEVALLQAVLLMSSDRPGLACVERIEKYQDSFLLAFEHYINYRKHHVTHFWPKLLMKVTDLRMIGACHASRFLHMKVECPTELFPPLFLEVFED
Procedure, shortened: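 Stimulation of a TR-driven beta-lactamase reporter was quantified in GripTite HEK 293 cells. Compound series ran for 18 hrs; curves were normalized to T3 and DMSO controls and fitted to yield EC50.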

[14] = qHTS assay for small molecule antagonists of retinoid X receptor alpha signaling (AID 588546; active = well fitted inhibition curve with a large enough effect in the signal ratio, with a control signal flat, not every such curve was filed as active; inconclusive = small, poorly fitted or top-dose-only effect, or effect the other way, or a change in a side signal; inactive = no such curve, though single readings can be large or run the other way; the % refers to the signal ratio;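 also: cells stimulated with 9-cis-retinoic acid as agonist; % is scaled to controls: 0 for no effect and ±100 for the full control effect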); details: HEK293T RXRa-UAS-bla, beta-lactamase ratio, antagonist mode; measured here: W530 green channel, cytotoxicity proxy
Procedure, shortened: (§1)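 Beta-lactamase reporter inhibition, read as CCF4 fluorescence ratio (ex 405, em 460/530 nm) after 2 h at RT. HEK293T UAS-bla cells, 2500/well, were stimulated with 9-cis-RA at 500 or 100 nM final alongside test compound for 18 h at 37 C.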

[15] = molecular target: Retinoic acid receptor RXR-alpha (Homo sapiens) (UniProt P19793); experiment: as above; details: HEK293T RXRa-UAS-bla, beta-lactamase ratio, antagonist mode
Procedure, shortened: as §1

[16] = molecular target: Peroxisome proliferator-activated receptor alpha (Homo sapiens) (UniProt Q07869); experiment: qHTS assay for small molecule agonists of the peroxisome proliferator-activated receptor alpha (PPARalpha) signaling pathway (AID 651778; active = well fitted curve in the direction sought with a large enough effect; inconclusive = small, poorly fitted or top-dose-only effect, or another doubt; inactive = no such curve, though single readings can be large; an effect the other way counts as inactive or inconclusive; also: % of control where 0% means no effect); details: PathHunter PPARalpha complementation, chemiluminescence, 6 h; max response: stronger effect = higher value
Chain of Peroxisome proliferator-activated receptor alpha (Homo sapiens) (Q07869 whole entry, looked up): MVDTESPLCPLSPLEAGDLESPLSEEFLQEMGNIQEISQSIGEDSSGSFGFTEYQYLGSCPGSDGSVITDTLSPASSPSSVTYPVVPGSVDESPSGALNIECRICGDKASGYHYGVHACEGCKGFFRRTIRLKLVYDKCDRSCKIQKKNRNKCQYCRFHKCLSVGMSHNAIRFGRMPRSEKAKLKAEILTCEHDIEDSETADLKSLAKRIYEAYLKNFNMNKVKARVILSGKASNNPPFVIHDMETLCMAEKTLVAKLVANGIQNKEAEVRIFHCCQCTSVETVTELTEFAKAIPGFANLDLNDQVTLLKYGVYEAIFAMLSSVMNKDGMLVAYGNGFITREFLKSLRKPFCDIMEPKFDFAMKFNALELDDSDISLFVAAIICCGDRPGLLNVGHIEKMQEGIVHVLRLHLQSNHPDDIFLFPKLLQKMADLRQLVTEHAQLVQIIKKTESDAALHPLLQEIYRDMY
Procedure, shortened: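 Cells plated at 2,000/well and held overnight at 37 C, 5% CO2, then compound added by pin tool for 6 hr; after PathHunter detection reagent and 60 min at room temperature, chemiluminescence from enzyme complementation was read.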

[17] = qHTS assay for small molecule agonists of the antioxidant response element (ARE) signaling pathway measured by Nrf2-dependant transcriptional activity - cell viability counter screen (AID 720653; active = well fitted curve in the direction sought with a large enough effect in the repeat runs; inconclusive = weak or mixed curves; inactive = no such curve, though single readings can be large; an effect the other way counts as inactive or inconclusive; also: % is scaled to controls: 0 for no effect and ±100 for the full control effect); details: ARE-bla HepG2 viability, CellTiter-Glo ATP luminescence, 16 h; max response: stronger effect = lower value
Procedure, shortened: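 ARE-bla HepG2 cells (2,000/well) rested 5 hrs at 37C/5% CO2, then exposed to compounds in DMSO for 16 hrs. Viability was read in the same wells as intracellular ATP by luminescence, 30 min at room temperature after reagent addition.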

[18] = qHTS assay for cell viability of HEK293 cells (AID 743288; active = well fitted curve in the direction sought with a large enough effect; inconclusive = small, poorly fitted or top-dose-only effect, or another doubt; inactive = no such curve, though single readings can be large; an effect the other way counts as inactive or inconclusive; also: % is scaled to controls: 0 for no effect and ±100 for the full control effect; nearly all actives have a fitted effect of over 50% in size); details: ATP luminescence (CellTiter-Glo), 18 h; max response: stronger effect = lower value
Procedure, shortened: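 ATP luminescence (CellTiter-Glo) reports metabolically competent cell number after parental HEK293 cells, 2,000/well, were treated with DMSO-dissolved compounds for 18 h at 37 C; reagent incubation 30 min, room temperature.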

[19] = qHTS assay for cell viability of the p53RE-bla HCT-116 cell line (AID 743292; active = well fitted curve in the direction sought with a large enough effect; inconclusive = small, poorly fitted or top-dose-only effect, or another doubt; inactive = no such curve, though single readings can be large; an effect the other way counts as inactive or inconclusive; also: % is scaled to controls: 0 for no effect and ±100 for the full control effect; nearly all actives have a fitted effect of over 55% in size)
Procedure, shortened: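 Viability of compound-treated p53RE-bla HCT-116 cells is taken from ATP-dependent luciferase luminescence. Treatment lasts 16 h at 37 C after a 5 h settling period; detection follows 30 min at room temperature.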

[20] = molecular target: Nuclear receptor subfamily 1 group I member 2 (Rattus norvegicus) (UniProt Q9R1A7); experiment: qHTS assay for small molecule activators of the rat pregnane X receptor (rPXR) signaling pathway (AID 651751; call rule not given here; also: 0% is about no effect); details: rPXR reporter cells, luciferase (One-Glo), 24 h
Chain of Nuclear receptor subfamily 1 group I member 2 (Rattus norvegicus) (Q9R1A7 whole entry, looked up): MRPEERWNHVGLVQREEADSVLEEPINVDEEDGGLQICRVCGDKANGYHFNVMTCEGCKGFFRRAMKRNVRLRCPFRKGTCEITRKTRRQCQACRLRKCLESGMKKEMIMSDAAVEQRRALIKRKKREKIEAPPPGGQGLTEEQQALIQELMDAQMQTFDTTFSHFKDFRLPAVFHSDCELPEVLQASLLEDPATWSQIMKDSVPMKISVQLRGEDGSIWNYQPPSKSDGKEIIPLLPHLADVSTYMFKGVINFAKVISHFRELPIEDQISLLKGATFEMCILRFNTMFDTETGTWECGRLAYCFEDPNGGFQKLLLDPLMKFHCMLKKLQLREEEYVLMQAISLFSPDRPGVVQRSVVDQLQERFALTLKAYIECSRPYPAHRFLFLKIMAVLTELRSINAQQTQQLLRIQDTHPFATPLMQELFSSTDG

O=Nc1ccc(Nc2ccccc2)cc1
inactive: outcome [2] | Potency [3] | outcome [4] | activation [5] 19.9% | activation [6] 6.01%
active: Potency [1] 12.6 µM [inconclusive] | Potency [5] 50.1 µM | Potency [7] 21.7 µM

CC(C)(c1ccccc1)c1cc(-n2nc3ccccc3n2)c(O)c(C(C)(C)c2ccccc2)c1
-10.8%: max response [14]
10.7%: max response [8]
inactive: Potency [1] | outcome [2] | Potency [9] | Potency [3] | Potency [10] | outcome [4] | Potency [12] | Potency [13] | max response [15] 0.796% | activation [5] -0.652% | activation [6] -0.0851% | max response [16] -0.734% | Potency [7] | max response [17] 4.77% | max response [18] -7.76% | Potency [19] | max response [20] 2.09%
-5.71%: max response [11]

Clc1ccc(C(Cl)(Cl)Cl)cc1
-6.16%: max response [11]
inactive: Potency [1] | Potency [12] | Potency [13] | max response [15] -3.2% | activation [5] -4.01% | activation [6] 0.701% | max response [16] -0.649% | Potency [7] | max response [17] -2.36% | max response [18] -0.236% | Potency [19] | max response [20] 2.13%
-19.4%: max response [14]

CCOC(=O)Nc1cccc(OC(=O)Nc2ccccc2)c1
2.58%: max response [11]
0.0057%: max response [14]
active: Potency [6] 44.7 µM
inactive: Potency [1] | outcome [2] | Potency [9] | Potency [3] | Potency [10] | outcome [4] | Potency [12] | Potency [13] | max response [15] -20.8% | activation [5] -3.18% | max response [16] -0.828% | max response [17] -18.4% | max response [18] -5.43% | Potency [19]
9.77%: max response [8]

O=c1[nH]c2ccccc2c(=O)o1
-6.9%: max response [11]
29.4%: max response [8]
inactive: Potency [1] | outcome [2] | Potency [9] | Potency [3] | Potency [10] | outcome [4] | Potency [12] | max response [15] -21.4% | activation [5] 1.12% | activation [6] 0.82% | max response [16] -3.96% | Potency [7] | max response [17] -1.48% | max response [18] -10.1% | Potency [19] | max response [20] -5.81%
-14.4%: max response [14]
